According to the supplement of paper PMC12582362:
Where a name gives a salt, the structure may show the parent alone. Among all 1,500 compounds or so, about 30 (2%) showed activity. This is one part of a sample in which actives are shown more often than they occur.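 Rule for the calls: active = robust z-score below -2; a few such results were not called.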

What follows are compounds tested on optoTopBP1 Flp-In 293 T-REx (HEK293) cells (assay: light-induced TopBP1 condensate (nuclear foci) count, plate-normalised robust z-score vs non-control wells; higher = more TopBP1 condensates (negative = condensation inhibitor), active = hit call of the paper). Settings: 10 µM; incubation time 2 h.

Compound	light-induced TopBP1 condensate (z-score)
O=C(O)c1cc(/N=N/c2ccc(S(=O)(=O)Nc3ccccn3)cc2)ccc1O [Sulfasalazine]	-0.0783 (inactive)
CC(C)NCC(O)COc1cccc2[nH]c3ccccc3c12 (stereo not drawn) [Carazolol]	-1.07 (inactive)
C[C@@H](CN1CC(=O)NC(=O)C1)N1CC(=O)NC(=O)C1 [Dexrazoxane hydrochloride]	-0.035 (inactive)
CCCCc1ccc2[nH]c(NC(=O)OC)nc2c1 [Parbendazole]	-0.867 (inactive)
N=C(NCCCCCCNC(=N)NC(=N)Nc1ccc(Cl)cc1)NC(=N)Nc1ccc(Cl)cc1 [Chlorhexidine]	0.68 (inactive)
N[C@@H]1CCCCN(c2c(F)cc3c(=O)c(C(=O)O)cn(C4CC4)c3c2Cl)C1 [Besifloxacin hydrochloride]	-0.0694 (inactive)
O=c1[nH]cnc2c1ncn2[C@@H]1O[C@H](CO)[C@@H](O)[C@H]1O [Inosine]	-0.394 (inactive)
CNCCC=C1c2ccccc2C=Cc2ccccc21 [Norcyclobenzaprine]	-0.386 (inactive)
CC1(C)O[C@@H]2C[C@H]3[C@@H]4CCC5=CC(=O)C=C[C@]5(C)[C@H]4[C@@H](O)C[C@]3(C)[C@]2(C(=O)CO)O1 [Desonide]	-0.951 (inactive)
Cc1cccc(C)c1OCC(=O)N[C@@H](Cc1ccccc1)[C@@H](O)C[C@H](Cc1ccccc1)NC(=O)[C@H](C(C)C)N1CCCNC1=O [Lopinavir]	0.599 (inactive)
NC(=O)c1cc[n+](CC2=C(C(=O)[O-])N3C(=O)[C@@H](NC(=O)[C@@H](c4ccccc4)S(=O)(=O)O)[C@H]3SC2)cc1 [Cefsulodin sodium salt]	0.128 (inactive)
O=C1c2cccc(O)c2C(=O)c2c(O)cccc21 [1,8-Dihydroxyanthraquinone]	-2.97 (active)
Clc1ccc(C(Cn2ccnc2)OCc2csc3c(Cl)cccc23)c(Cl)c1 (stereo not drawn) [Sertaconazole nitrate]	0.206 (inactive)
CCc1oc2ccccc2c1C(=O)c1ccc(O)cc1 [Benzarone]	1.57 (inactive)
COC(=O)Nc1nc2cc(C(=O)c3cccs3)ccc2[nH]1 [Nocodazole]	-1.07 (inactive)
CC(=O)OC(C)OC(=O)C(C)c1ccc(-c2ccccc2)c(F)c1 (stereo not drawn) [Flurbiprofen axetil]	-0.559 (inactive)
N#C/C(=C1/SCC(c2ccccc2Cl)S1)n1ccnc1 (stereo not drawn) [Lanoconazole]	0.321 (inactive)
O=C(NCCO[N+](=O)[O-])c1cccnc1 [Nicorandil]	0.468 (inactive)
COc1cc([S+](C)[O-])ccc1-c1nc2cccnc2[nH]1 (stereo not drawn) [Sulmazole]	1.19 (inactive)
CC(C)Nc1cccnc1N1CCN(C(=O)c2cc3cc(NS(C)(=O)=O)ccc3[nH]2)CC1 [Delavirdine]	0.915 (inactive)
CC(C)(C)C(=O)OCOC(=O)[C@@H]1N2C(=O)[C@@H](/N=C/N3CCCCCC3)[C@H]2SC1(C)C [Pivmecillinam hydrochloride]	0.64 (inactive)

Compound	light-induced TopBP1 condensate (z-score)
CC(=O)O[C@@]12CO[C@@H]1C[C@H](O)[C@@]1(C)C(=O)[C@H](O)C3=C(C)[C@@H](OC(=O)[C@H](O)[C@@H](NC(=O)OC(C)(C)C)c4ccccc4)C[C@@](O)([C@@H](OC(=O)c4ccccc4)[C@H]21)C3(C)C [Docetaxel]	-1.72 (inactive)
Cc1onc(-c2ccccc2)c1-c1ccc(S(N)(=O)=O)cc1 [Valdecoxib]	-1.03 (inactive)
CC(NCCC(c1ccccc1)c1ccccc1)c1ccccc1 (stereo not drawn) [Fendiline hydrochloride]	-2.06 (active)
Cn1nnc2c(C(N)=O)ncn2c1=O [Temozolomide]	-0.835 (inactive)
CC(=O)Nc1c(I)c(NC(C)=O)c(I)c(C(=O)O)c1I [Diatrizoic acid dihydrate]	-0.965 (inactive)
CC(C)(C)NC[C@H](O)COc1ccccc1C1CCCC1 [Penbutolol sulfate]	-0.793 (inactive)
CC(C)c1ccc2oc3nc(N)c(C(=O)O)cc3c(=O)c2c1 [Amlexanox]	-0.968 (inactive)
CC(C)N1CCN(c2ccc(OCC3COC(Cn4cncn4)(c4ccc(Cl)cc4Cl)O3)cc2)CC1 (stereo not drawn) [Terconazole]	-0.114 (inactive)
Nc1ccc2cc3ccc(N)cc3nc2c1 [Proflavine hemisulfate]	-6.85 (active)
Nc1nc(=S)c2ncn([C@@H]3O[C@H](CO)[C@@H](O)[C@H]3O)c2[nH]1 [Thioguanosine]	1.17 (inactive)
CCOC(=O)C1=C(COCCN)NC(C)=C(C(=O)OC)C1c1ccccc1Cl (stereo not drawn) [Amlodipine]	-1.57 (inactive)
CN1CCCCC1CCN1c2ccccc2Sc2ccc([S+](C)[O-])cc21 (stereo not drawn) [Mesoridazine besylate]	0.412 (inactive)
O=C1OCCN1/N=C/c1ccc([N+](=O)[O-])o1 [Furazolidone]	-0.718 (inactive)
CCN(CC)CCCC(C)Nc1ccnc2cc(Cl)ccc12 (stereo not drawn) [Chloroquine diphosphate]	-0.187 (inactive)
Oc1ccc(OCc2ccccc2)cc1 [Monobenzone]	-2.29 (active)
CSc1nc2cc(Cl)c(Oc3cccc(Cl)c3Cl)cc2[nH]1 [Triclabendazole]	-2.43 (active)
Oc1c(I)cc(Cl)c2cccnc12 [Clioquinol]	-0.446 (inactive)
CCOc1ccc2c(c1)C(C)=CC(C)(C)N2 [Ethoxyquin]	0.549 (inactive)
CC(C)=CCC1C(=O)N(c2ccccc2)N(c2ccccc2)C1=O [Feprazone]	1.11 (inactive)
CCCCCOC(=O)Nc1nc(=O)n([C@@H]2O[C@H](C)[C@@H](O)[C@H]2O)cc1F [Capecitabine]	0.43 (inactive)
CC[C@@]1(O)C(=O)OCc2c1cc1n(c2=O)Cc2cc3c(CN(C)C)c(O)ccc3nc2-1 [Topotecan]	-2.31 (active)

Compound	light-induced TopBP1 condensate (z-score)
CN(C)c1ccc2nc3ccc(=[N+](C)C)cc-3sc2c1 [Methylene blue]	-8.05 (active)
C#C[C@]1(O)CC[C@H]2[C@@H]3CCC4=CCCC[C@@H]4[C@H]3CC[C@@]21C [Lynestrenol]	1.39 (inactive)
O=C(Cn1cnnn1)N[C@@H]1C(=O)N2C(C(=O)O)=C(CSc3nncs3)CS[C@H]12 [Ceftezole]	-0.707 (inactive)
CC(N)C12CC3CC(CC(C3)C1)C2 (stereo not drawn) [Rimantadine Hydrochloride]	-0.685 (inactive)
CCOCCn1c(N2CCCN(C)CC2)nc2ccccc21 [Emedastine]	-0.971 (inactive)
Cc1nccn1CC1CCc2c(c3ccccc3n2C)C1=O (stereo not drawn) [Ondansetron Hydrochloride]	1.05 (inactive)
CC(=O)OC[C@H]1O[C@@H](n2ncc(=O)[nH]c2=O)[C@H](OC(C)=O)[C@@H]1OC(C)=O [Azaribine]	0.84 (inactive)
Cc1cc(C(C)(C)CC(C)(C)C)ccc1OCCOCC[N+](C)(C)Cc1ccccc1 [Methyl benzethonium chloride]	-0.593 (inactive)
CC(C)[C@H]1CC[C@H](C(=O)N[C@H](Cc2ccccc2)C(=O)O)CC1 [Nateglinide]	-0.706 (inactive)
Cn1cc([S+](C)[O-])c(=O)c2ccc(F)cc21 (stereo not drawn) [Flosequinan]	0.501 (inactive)
CNCCCC12CCC(c3ccccc31)c1ccccc12 [Maprotiline hydrochloride]	-0.0912 (inactive)
CC(C)(C)C(O)/C=C/c1ccc2c(c1)OCO2 (stereo not drawn) [Stiripentol]	1.26 (inactive)
C[C@H]1[C@H](OC(=O)CCC(=O)O)O[C@@H]2O[C@@]3(C)CC[C@H]4[C@H](C)CC[C@@H]1[C@@]24OO3 [Artesunate]	-0.0235 (inactive)
CC(C)NC(=N)NC(=N)Nc1ccc(Cl)cc1 [Proguanil hydrochloride]	-0.256 (inactive)
CN1CCC(=C2c3ccccc3Sc3ccccc32)CC1 [Pimethixene maleate]	-1.21 (inactive)
O=C(CCCCC(=O)Nc1c(I)cc(I)c(C(=O)O)c1I)Nc1c(I)cc(I)c(C(=O)O)c1I [Iodipamide]	-0.465 (inactive)
CO[C@@H]1[C@@H](O[C@@H]2O[C@H](C)[C@@H](O[C@H]3C[C@@](C)(O)[C@@H](O)[C@H](C)O3)[C@H](N(C)C)[C@H]2O)[C@@H](CC=O)C[C@@H](C)[C@@H](O[C@H]2CC[C@H](N(C)C)[C@@H](C)O2)/C=C/C=C/C[C@@H](C)OC(=O)C[C@H]1OC(C)=O [Acetyl spiramycin]	-0.0623 (inactive)
CCCNC(C)(C)C(=O)Nc1ccccc1C [Quatacaine]	-0.106 (inactive)
COc1ccc(CN(CCN(C)C)c2ccccn2)cc1 [Pyrilamine maleate]	-1.49 (inactive)
Nc1ncn(C2OC(CO)C(O)C2O)c(=O)n1 (stereo not drawn) [Azacytidine-5]	0.0662 (inactive)
CC(=O)OCC(=O)[C@@]12OC3(CCCC3)O[C@@H]1C[C@H]1[C@@H]3CCC4=CC(=O)C=C[C@]4(C)[C@@]3(F)[C@@H](O)C[C@@]12C [Amcinonide]	0.776 (inactive)
